Test results as given in PubChem BioAssay AID1020 (Sanford-Burnham Center for Chemical Genomics, 2008).
In all, about 200,000 compounds went through this assay and about 240 (0.12%) were called active. Only a selection was taken, and actives are over-represented in it overall. A number with no mark means an inactive call. Cut-off read from the data, not from the text of the source: active = inhibition above about 50%; inactive = the rest.

System: glucose-6-phosphate dehydrogenase [Leuconostoc mesenteroides]
Assay: bacterial G6PDH enzyme inhibition, coupled readout – biochemical, Leuconostoc mesenteroides enzyme, counter-screen for G6PDH-coupled screening assays (AID 1020)
Conditions: Purified L. mesenteroides G6PDH, diaphorase/resazurin coupled fluorescence, 45 min; at 5 µM; active compounds read high

Compound | inhibition [%]
CC(C)N1C(=O)N(c2ccccc2)C(C)(O)CC1(C)C (stereo not drawn) | 5.1
CCOC(=O)c1c(C)[nH]c(=S)c(C#N)c1-c1ccccc1 | -20.7
O=C(NCc1ccccc1Cl)C1CCN(S(=O)(=O)N2CCOCC2)CC1 | 4.2
CCCc1cc(=O)[nH]c(SCC(=O)N2CCN(S(=O)(=O)c3ccc(C)cc3C)CC2)n1 | 2.8
COc1cc(NC(=O)c2cccnc2SC)cc(OC)c1 | 5.3
COCCCNC(=O)Cn1c(=O)n(Cc2ccccc2Cl)c(=O)c2cc(OC)c(OC)cc21 | 4.4
S=c1[nH]ccn1-c1ccc(Cl)cc1 | 1.9
CCC(C)(C)c1ccc(OCC(=O)N(C)C)c(C(C)(C)CC)c1 | -0.6
CCOC(=O)c1cnc2[nH]c3ccccc3n2c1=O | 5
COCC(C)n1c(C)cc(C(=O)CSc2cc(C)c3ccccc3n2)c1C (stereo not drawn) | -2.6
CCOC(=O)c1c(NC(=O)CNC2CCCc3ccccc32)sc(C(N)=O)c1C (stereo not drawn) | 2.5
COC1=CCC2([N+](=O)[O-])CN(CC(=O)O)CC1([N+](=O)[O-])C2 (stereo not drawn) | -3.5
Cc1nn2cc(-c3ccc(Cl)cc3)cnc2c1Br | -0.7
COc1cccc(CC(=O)N2CCCC(CCC(=O)N3CCN(c4ccccn4)CC3)C2)c1 (stereo not drawn) | 2.5
Cc1nc2ccc(NC(=S)N3CCC(C)CC3)cc2nc1C | 29.3
O=c1c([N+](=O)[O-])cccn1Cc1ccc(F)cc1Cl | 8
CCN(CC)C(=O)Cn1cc(S(=O)(=O)CC(=O)NCc2ccc3c(c2)OCO3)c2ccccc21 | 2.6
O=C(NC1CCCC1)C(NS(=O)(=O)c1ccc(Br)s1)c1ccccc1 (stereo not drawn) | 15.8
OCCNCCOc1ccc(Cl)c(Cl)c1 | 3.7
O=C(Nc1ccc(Cl)cc1)C1c2cccc[n+]2CC(=O)N1Cc1ccc2c(c1)OCO2 (stereo not drawn) | 10.2
CCc1ccc(N2CC(O)=C(c3nc4ccccc4c(=O)[nH]3)C2=N)cc1 | 16.2
Cc1nc(N)c(Br)c(C)c1Br | 4
COc1ccc(-n2cc(CN(C)Cc3n[nH]c(=O)[nH]3)c(-c3cccc(F)c3)n2)cc1 | 19.5
